What was measured:
Experiment in all cases: yeast three-hybrid, YBZ-1, SC-Leu-His + 0.5 mM 3-AT, 4 days
Settings in all cases: tags: N-Gal4 AD-HA kept; label: inside an RPR1-promoter hybrid RNA with tandem MS2 sites; ssRNA
PUM1 PUF domain R1-KCN = PUM1 PUF domain R1-KCN (Homo sapiens, UniProt Q14671 828-1176, S863K;R864C;Q867N)
In short: (§1)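 Matching RNA elements and Pumilio-1 PUF domain libraries, randomized at the three base-contacting residues of every repeat, were co-expressed from a centromeric plasmid in strain YBZ-1 (LexA–MS2 coat fusion, HIS3 reporter). The repeat regions were PCR-amplified and Illumina-sequenced from cells grown four days on SC-Leu (input) or SC-Leu-His + 0.5 mM 3-AT (selection). The interaction score is the log change in variant frequency from input to selection. It is computed in log2, with a pseudocount of 1 for absent variants.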

PUM1 PUF domain R3-LNS = PUM1 PUF domain R3-LNS (Homo sapiens, UniProt Q14671 828-1176, C935L;R936N;Q939S)
In short: as §1

PUM1 PUF domain R5-RLQ = PUM1 PUF domain R5-RLQ (Homo sapiens, UniProt Q14671 828-1176, C1007R;R1008L)
In short: as §1

PUM1 PUF domain R4-SPN = PUM1 PUF domain R4-SPN (Homo sapiens, UniProt Q14671 828-1176, N971S;H972P;Q975N)
In short: as §1

PUM1 PUF domain R4-NNC = PUM1 PUF domain R4-NNC (Homo sapiens, UniProt Q14671 828-1176, H972N;Q975C)
In short: as §1

PUM1 PUF domain R8-PYW = PUM1 PUF domain R8-PYW (Homo sapiens, UniProt Q14671 828-1176, N1122P;Q1126W)
In short: as §1

PUM1 PUF domain R8-TRK = PUM1 PUF domain R8-TRK (Homo sapiens, UniProt Q14671 828-1176, N1122T;Y1123R;Q1126K)
In short: as §1

PUM1 PUF domain R5-SLC = PUM1 PUF domain R5-SLC (Homo sapiens, UniProt Q14671 828-1176, C1007S;R1008L;Q1011C)
In short: as §1

PUM1 PUF domain R6-RRE = target: T1, PUM1 PUF domain R6-RRE (Homo sapiens, UniProt Q14671 828-1176, N1043R;Y1044R;Q1047E)
T1 sequence: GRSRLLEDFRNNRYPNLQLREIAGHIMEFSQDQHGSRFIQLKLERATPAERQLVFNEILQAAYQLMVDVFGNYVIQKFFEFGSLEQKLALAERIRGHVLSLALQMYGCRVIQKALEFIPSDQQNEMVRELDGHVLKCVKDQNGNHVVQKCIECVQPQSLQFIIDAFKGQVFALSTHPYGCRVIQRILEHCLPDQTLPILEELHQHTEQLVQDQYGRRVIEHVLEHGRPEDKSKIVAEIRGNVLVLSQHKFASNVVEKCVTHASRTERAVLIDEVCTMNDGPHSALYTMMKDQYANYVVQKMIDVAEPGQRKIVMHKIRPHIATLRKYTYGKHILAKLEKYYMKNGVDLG
In short: as §1

PUM1 PUF domain R5-DRD = PUM1 PUF domain R5-DRD (Homo sapiens, UniProt Q14671 828-1176, C1007D;Q1011D)
In short: as §1

GGCUAGAACUAGUGGAUCCCCCGGCGCCCGGCGGCUCGAGCCCGGGUAAGUGUAAAUUGUCUGCAUGCCGCCGGGCGCCAUGCCUGCAGGUCGACUCUAGAAAACAUG
binding signal (PUM1 PUF domain R1-KCN): 3.67 log2 enrichment (interaction score)

GGCUAGAACUAGUGGAUCCCCCGGCGCCCGGCGGCUCGAGCCCGGGUAAGUGUAAGUAGUCUGCAUGCCGCCGGGCGCCAUGCCUGCAGGUCGACUCUAGAAAACAUG
binding signal (PUM1 PUF domain R3-LNS): 4.27 log2 enrichment (interaction score)

GGCUAGAACUAGUGGAUCCCCCGGCGCCCGGCGGCUCGAGCCCGGGUAAGUGUCAAUAGUCUGCAUGCCGCCGGGCGCCAUGCCUGCAGGUCGACUCUAGAAAACAUG
binding signal (PUM1 PUF domain R5-RLQ): 2.19 log2 enrichment (interaction score)

GGCUAGAACUAGUGGAUCCCCCGGCGCCCGGCGGCUCGAGCCCGGGUAAGUGUAUAUAGUCUGCAUGCCGCCGGGCGCCAUGCCUGCAGGUCGACUCUAGAAAACAUG
binding signal (PUM1 PUF domain R4-SPN): 4.43 log2 enrichment (interaction score) | binding signal (PUM1 PUF domain R4-NNC): 3.85 log2 enrichment (interaction score)

GGCUAGAACUAGUGGAUCCCCCGGCGCCCGGCGGCUCGAGCCCGGGUAAGUGUACAUAGUCUGCAUGCCGCCGGGCGCCAUGCCUGCAGGUCGACUCUAGAAAACAUG
binding signal (PUM1 PUF domain R4-SPN): 1.41 log2 enrichment (interaction score)

GGCUAGAACUAGUGGAUCCCCCGGCGCCCGGCGGCUCGAGCCCGGGUAAGUGUAAAUAGUCUGCAUGCCGCCGGGCGCCAUGCCUGCAGGUCGACUCUAGAAAACAUG
binding signal (PUM1 PUF domain R8-PYW): 3.3 log2 enrichment (interaction score) | binding signal (PUM1 PUF domain R8-TRK): 2.15 log2 enrichment (interaction score) | binding signal (PUM1 PUF domain R5-SLC): 0.65 log2 enrichment (interaction score) | binding signal (PUM1 PUF domain R4-SPN): 2.58 log2 enrichment (interaction score) | binding signal (PUM1 PUF domain R6-RRE): 4.26 log2 enrichment (interaction score) | binding signal (PUM1 PUF domain R4-NNC): 2.42 log2 enrichment (interaction score)

GGCUAGAACUAGUGGAUCCCCCGGCGCCCGGCGGCUCGAGCCCGGGUAAGUGUUAAUAGUCUGCAUGCCGCCGGGCGCCAUGCCUGCAGGUCGACUCUAGAAAACAUG
binding signal (PUM1 PUF domain R5-RLQ): 1.58 log2 enrichment (interaction score)

GGCUAGAACUAGUGGAUCCCCCGGCGCCCGGCGGCUCGAGCCCGGGUAAGUGUAAUUAGUCUGCAUGCCGCCGGGCGCCAUGCCUGCAGGUCGACUCUAGAAAACAUG
binding signal (PUM1 PUF domain R3-LNS): 3.52 log2 enrichment (interaction score)

GGCUAGAACUAGUGGAUCCCCCGGCGCCCGGCGGCUCGAGCCCGGGUAAGCGUAAAUAGUCUGCAUGCCGCCGGGCGCCAUGCCUGCAGGUCGACUCUAGAAAACAUG
binding signal (PUM1 PUF domain R8-TRK): 3.25 log2 enrichment (interaction score)

GGCUAGAACUAGUGGAUCCCCCGGCGCCCGGCGGCUCGAGCCCGGGUAAGUGUGAAUAGUCUGCAUGCCGCCGGGCGCCAUGCCUGCAGGUCGACUCUAGAAAACAUG
binding signal (PUM1 PUF domain R5-DRD): 4.33 log2 enrichment (interaction score) | binding signal (PUM1 PUF domain R5-SLC): 2.98 log2 enrichment (interaction score)
